Results on 13 molecules are retold here after publication PMC5540273 (PLoS ONE, 2017).

One experiment deals with T1, TIE2.
T1 construct: gene TEK

Bounds are passed on as bounds.
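Note: kd values determined as follow-up on hits from a single-replicate KINOMEscan panel screen.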

`Cl.O=S(=O)(c1cccc(F)c1)c1ccc(Nc2ncnc3cc(Br)sc23)cc1Cl` [GSK306886]: the Kd in the experiment with SRPK1 was more than 10 µM. As for `Cn1cc(-c2ccc3c(c2)CCN3C(=O)Cc2cccc(C(F)(F)F)c2)c2c(N)ncnc21` [GSK2606414], the Kd with SRPK3 is more than 10 µM.

In the experiment with STK16, `c1ccc(-c2ccc3c(-c4ccnc(Nc5ccc6c(c5)OCCO6)n4)cnn3n2)cc1` [GW818941] gave a Kd of 0.62 µM. The same measure, in the same setting: the same measure for `Cc1ccc(C)c(NC(=O)NCCNc2ccnc(Nc3ccc(F)cc3)n2)c1` [GSK1379878]: more than 10 µM. On to `Cl.Cl.c1ccc(-c2cc3ccncc3cc2OC2CCNCC2)cc1` [GSK1122999], for which the Kd with STK33 and in the experiment on STK36 was more than 10 µM throughout. `CCc1nc(-c2cccc(N(C)S(=O)(=O)c3ccccc3)c2)c(-c2ccnc(Nc3ccc(N4CCN(C(C)=O)CC4)nc3)n2)s1` [GSK1645895]: the Kd in the experiment with STK36 worked out at 0.056 µM. The molecule `Cc1ccc(O)cc1Nc1cc(C(F)(F)F)nc2ccc(-c3ccncc3)cc12` [GW630823] showed a Kd in the experiment with TEC of more than 10 µM. For the molecule `Cn1ccc2ncnc(Nc3ccc(Oc4cccc(Cl)c4)c(Cl)c3)c21`, in the experiment on TEC, the Kd is more than 10 µM. In the case of `CS(=O)(=O)CCNCc1nc(-c2ccc3ncnc(Nc4ccc(OCc5cccc(F)c5)c(Cl)c4)c3c2)cs1.Cl` [GW583340], the Kd in the experiment with TESK1 was more than 10 µM. The molecule `O=C(c1ccc(-c2cc(-c3c[nH]nc3-c3ccccn3)ccn2)cc1)N1CCCC1` [GW792479] yielded a Kd in the experiment with TGFBR1 of 0.17 µM.

As to `FC(F)(F)c1ccc(-c2cc(-c3c[nH]nc3-c3ccccn3)ccn2)cc1` [GW599550], binding in the experiment with TGFBR1 was characterised by a dissociation constant (Kd) of 0.22 µM. Regarding `Clc1ccc(-c2cc(-c3c[nH]nc3-c3ccccn3)ccn2)cc1` [GW681251], the Kd with TGFBR2 was determined as 0.53 µM. As to `CC(C)N1CCC(n2cnc(-c3ccc(F)cc3)c2-c2ccnc(N)n2)CC1` [SB-223132], the Kd with TIE2 is more than 10 µM.
